Activity calls are given as the source filed them.

Experiment [1] in a line: E. coli DRC41 culture turbidity changes, primary screen, E. coli filamentation inducer project, strain DRC41, OD650, 48 h (AID 1152).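 Further: E. coli MC1000 strain DRC41 lacking acrAB efflux pump and sulA.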 The note with it: E. coli DRC41 (acrAB sulA), higher = more signal, called active from +8 up or from −8 down.
A short description of experiment [2]: small-molecule binders of probe aLefty1, primary screen, biochemical, small-molecule microarray, 635/667 nm fluorescence (AID 1153).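 Further: score merges spot fluorescence with signal-to-noise ratio from the scanned slide images.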 The note with it: higher = more signal.
The nature of experiment [3]: PSAC antagonists in infected red cells, primary screen, cell-based, P. falciparum Indochina, OD700, 1 h (AID 1154). The note with it: P. falciparum Indochina infected RBC osmotic lysis, higher = more signal, called active from +8 up or from −8 down.
A short description of experiment [4]: PSAC antagonists in infected red cells, primary screen, cell-based, P. falciparum Indochina, OD700, 2 h (AID 1155).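 Further: lysis reports solute entry through the parasite surface anion channel PSAC; channel blockers reduce lysis of infected cells.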 The note with it: P. falciparum Indochina infected erythrocytes, osmotic lysis OD700; higher = more signal, called active from +8 up or from −8 down.
Experiment [5] is described as follows: osmotic lysis modulators in infected erythrocytes, primary screen, PSAC antagonist project, cell-based, P. falciparum Indochina, OD700, 3 h (AID 1156). The note with it: higher = more signal, called active from +8 up or from −8 down.
Experiment [6] can be described thus: PSAC antagonists in infected red cells, primary screen, cell-based, P. falciparum Indochina, OD700, 18 h (AID 1157). The note with it: P. falciparum Indochina infected erythrocytes, osmotic lysis OD700, 18 h; higher = more signal, called active from +8 up or from −8 down.
Experiment [7] in a line: modulators of S6 phosphorylation in cells, primary screen, cell-based, A549, cytoblot, luminescence, serum-stimulated (AID 1158).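 Further: serum-stimulated A549 lung adenocarcinoma cells; signal is phosphorylated S6 detected by cytoblot immunostaining with HRP secondary.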 The note with it: A549 phospho-S6 cytoblot, 5 h, higher = more signal.
For experiment [8], the target named is NADPH oxidase 2 (Homo sapiens) (UniProt P04839). Put plainly: NOX2-dependent H2O2 signal modulators, primary screen, NOX inhibitor project, cell-based, HEK293-NOX2, PMA-stimulated, Amplex Red fluorescence (AID 1159). Further: test concentration not given here. The note with it: 45 min, higher = more signal, called active from +8 up or from −8 down.
For experiment [9], the target named is NADPH oxidase 4 (Homo sapiens) (UniProt Q9NPH5). Briefly: NOX4-dependent H2O2 signal modulators, primary screen, NOX inhibitor project, cell-based, HEK293-NOX4, tetracycline-induced, Amplex Red fluorescence (AID 1160). The note with it: 45 min, higher = more signal, called active from +8 up or from −8 down.
In experiment [10] the target is NADPH oxidase 5 (Homo sapiens) (UniProt Q96PH1). Briefly: NOX5-dependent H2O2 signal modulators, primary screen, NOX inhibitor project, cell-based, HEK293-NOX5, Amplex Red fluorescence (AID 1161). The note with it: HEK293-NOX5, ionomycin, 45 min, higher = more signal.
NADPH oxidase 5 (Homo sapiens), sequence (Q96PH1 whole entry, looked up): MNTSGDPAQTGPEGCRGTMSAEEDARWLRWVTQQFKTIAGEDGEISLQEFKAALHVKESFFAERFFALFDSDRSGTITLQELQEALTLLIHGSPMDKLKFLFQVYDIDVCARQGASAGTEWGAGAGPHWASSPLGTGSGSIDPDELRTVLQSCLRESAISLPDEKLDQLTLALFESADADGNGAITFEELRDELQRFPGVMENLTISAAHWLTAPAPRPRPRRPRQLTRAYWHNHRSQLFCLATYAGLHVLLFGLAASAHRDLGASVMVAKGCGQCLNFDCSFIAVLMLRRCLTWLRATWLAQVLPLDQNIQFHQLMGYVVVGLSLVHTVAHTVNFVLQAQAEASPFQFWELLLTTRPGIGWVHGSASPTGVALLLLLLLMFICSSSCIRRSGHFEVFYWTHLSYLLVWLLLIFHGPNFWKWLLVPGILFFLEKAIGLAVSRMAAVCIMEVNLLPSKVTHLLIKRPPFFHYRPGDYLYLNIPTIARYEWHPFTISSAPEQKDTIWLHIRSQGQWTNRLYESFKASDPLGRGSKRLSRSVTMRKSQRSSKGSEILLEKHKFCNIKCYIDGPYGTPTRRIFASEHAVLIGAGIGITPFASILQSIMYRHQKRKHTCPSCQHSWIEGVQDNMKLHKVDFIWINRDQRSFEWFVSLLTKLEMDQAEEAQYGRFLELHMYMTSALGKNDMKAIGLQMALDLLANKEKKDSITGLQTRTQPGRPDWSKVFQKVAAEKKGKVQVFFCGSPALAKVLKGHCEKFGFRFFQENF

NADPH oxidase 4 (Homo sapiens), sequence (Q9NPH5 whole entry, looked up): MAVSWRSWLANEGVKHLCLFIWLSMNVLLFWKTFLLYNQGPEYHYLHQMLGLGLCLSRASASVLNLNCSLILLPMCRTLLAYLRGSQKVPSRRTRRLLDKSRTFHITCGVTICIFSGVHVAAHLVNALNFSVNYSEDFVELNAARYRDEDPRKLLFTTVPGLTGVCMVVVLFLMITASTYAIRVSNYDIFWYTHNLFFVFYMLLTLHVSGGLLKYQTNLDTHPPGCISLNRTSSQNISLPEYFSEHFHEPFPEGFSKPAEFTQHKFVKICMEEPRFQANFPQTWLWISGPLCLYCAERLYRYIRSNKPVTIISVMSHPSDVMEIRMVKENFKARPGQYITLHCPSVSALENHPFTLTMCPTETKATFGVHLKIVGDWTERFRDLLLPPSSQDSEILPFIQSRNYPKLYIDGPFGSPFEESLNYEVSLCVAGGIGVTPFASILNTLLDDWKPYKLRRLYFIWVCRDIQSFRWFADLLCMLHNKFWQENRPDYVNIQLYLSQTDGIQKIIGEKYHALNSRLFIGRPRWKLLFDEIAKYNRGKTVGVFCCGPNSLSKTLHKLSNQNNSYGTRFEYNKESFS
NADPH oxidase 2 (Homo sapiens), sequence (P04839 whole entry, looked up): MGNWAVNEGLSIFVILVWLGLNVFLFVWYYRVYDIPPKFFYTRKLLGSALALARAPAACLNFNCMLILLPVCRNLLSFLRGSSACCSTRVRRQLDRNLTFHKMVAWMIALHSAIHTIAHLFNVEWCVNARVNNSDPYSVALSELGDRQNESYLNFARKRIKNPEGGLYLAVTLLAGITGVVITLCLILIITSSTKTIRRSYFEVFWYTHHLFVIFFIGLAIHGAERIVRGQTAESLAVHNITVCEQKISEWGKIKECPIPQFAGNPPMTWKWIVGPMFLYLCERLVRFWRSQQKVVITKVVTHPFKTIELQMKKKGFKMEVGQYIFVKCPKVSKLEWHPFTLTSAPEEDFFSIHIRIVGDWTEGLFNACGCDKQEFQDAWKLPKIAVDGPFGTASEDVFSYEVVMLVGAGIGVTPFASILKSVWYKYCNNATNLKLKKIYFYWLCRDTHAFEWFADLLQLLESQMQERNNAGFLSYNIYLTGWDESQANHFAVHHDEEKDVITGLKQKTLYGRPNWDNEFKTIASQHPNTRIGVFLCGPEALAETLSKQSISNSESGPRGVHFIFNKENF

On to `CN(C)C(=O)[C@]1(Cc2ccccc2)N=C(c2ccc(OCCCO)cc2)O[C@@H]1c1ccccc1N=[N+]=[N-]`, for which the z-score in experiment [1] is 0.554 (inactive); in experiment [3], 32.4 (active); in [4], 34.9 (active); in experiment [5], 1.96 (inactive); in experiment [6] it was 4.27 (inactive); in experiment [7] it was 0.0986. In addition, the figures for the z-score in experiment [8], in experiment [9] and in experiment [10] were -1.46 (inactive), -0.242 (inactive) and -1.36, respectively. In addition, the composite z-score in experiment [2] came out at 0.008.
In the case of `COCCCNC(=O)[C@@H]1c2ccccc2C(=O)N(Cc2ccccc2OC)[C@H]1c1ccc(CO)cc1`, the z-score in [1] is 0.876 (inactive); in experiment [3] it was 1.54 (inactive); in experiment [4], -0.0902 (inactive); in [5] it was 0.591 (inactive); in experiment [6] it was -0.631 (inactive); in experiment [7], 2.45. For the same compound, the z-score in experiment [8] was -1.79 (inactive); in [9] it was -3.52 (inactive); in experiment [10], -5.09. The compound also had a composite z-score in experiment [2] of 0.278.
Consider `CC[C@@H]1C=C(C(=O)O)[C@H](c2ccc(C)cc2)N1S(=O)(=O)c1ccc(C)cc1`, for which the z-score in experiment [1] is -0.557 (inactive); in experiment [3] it was 1.08 (inactive); in [4] it was 0.661 (inactive); in experiment [5], -0.245 (inactive); in experiment [6], 0.856 (inactive); in experiment [7], -0.362. In addition, the z-score in experiment [8] is 0.587 (inactive); in experiment [9] it was -0.57 (inactive); in [10], -1.24. In [2], this compound showed a composite z-score of 0.0582.
On to `COC(=O)[C@@]1(CCC(=O)OC(C)(C)C)N=C(c2ccc(OCCCO)cc2)O[C@H]1c1ccccc1`, for which the z-score in experiment [1] was -1.12 (inactive); in experiment [3] it was 26 (active); in [4] it was 14.9 (active); in [5], 2.32 (inactive); in experiment [6] it was 1.89 (inactive); in experiment [7], 0.197. Besides, the z-score was -2.39 (inactive) in experiment [8], -0.204 (inactive) in experiment [9] and -2.57 in experiment [10]. This compound also returned a composite z-score in experiment [2] of -0.009.
Consider `COc1ccc(-c2cc3c(c(Cc4ccccc4)n2)[Si](C(C)C)(C(C)C)OC3)cn1`, for which the z-score was -1.28 (inactive) in experiment [1]; 2.28 (inactive) in experiment [3]; 0.139 (inactive) in experiment [4]; -0.709 (inactive) in [5]; 0.408 (inactive) in experiment [6]; 0.0758 in [7]. The results for the z-score in [8], in experiment [9] and in experiment [10] were -1.62 (inactive), -0.121 (inactive) and -2.02, respectively. In experiment [2], this compound came in with a composite z-score of -0.0099.
Turning to `C#CCOc1ccc(C[C@@H](C(=O)OC)N(CC#C)[C@@H](/C=C/C2CC2)[C@H](O)Cc2ccccc2)cc1`, the z-score in experiment [1] was -1.04 (inactive); in experiment [3] it was 1.7 (inactive); in experiment [4], 0.135 (inactive); in experiment [5], -0.173 (inactive); in [6], -0.111 (inactive); in experiment [7], -0.138. Moreover, the figures for the z-score in experiment [8], in [9] and in experiment [10] were -0.0591 (inactive), 0.763 (inactive) and -0.732, respectively. The same compound yielded a composite z-score in experiment [2] of -0.101.
Consider `CC(C)CCC[C@@H](C)[C@H]1CC[C@@]2(C)C3=C(CC[C@]12C)[C@@]1(C)CC[C@H](OC(=O)c2ccc(C(F)(F)F)nc2)C(C)(C)C1CC3` (stereo not given in full), for which the z-score in [1] is 3.47 (inactive); in experiment [3], -1.05 (inactive); in experiment [4], -0.693 (inactive); in experiment [5] it was 0.103 (inactive); in experiment [6], -2.61 (inactive); in experiment [7], 2.5. The z-score in experiment [8] is -0.971 (inactive); in [9], 0.129 (inactive); in experiment [10] it was 0.933. Also, in experiment [2], the composite z-score was -0.155.
Regarding `CCCC1(C(=O)OC)C=C2C(=C(c3ccccc3)C(=O)C2C)CN1` (stereo not given), the z-score in experiment [1] was -1.23 (inactive); in experiment [3] it was 2.2 (inactive); in experiment [4], 0.194 (inactive); in experiment [5], 0.923 (inactive); in [6] it was 0.324 (inactive); in experiment [7] it was -0.267. For the same compound, the z-score is -0.2 (inactive) in experiment [8], -2.64 (inactive) in experiment [9] and -2.63 in experiment [10]. Besides, the composite z-score in experiment [2] was 0.51.
On to `CCCNC(=O)[C@@H]1c2ccccc2C(=O)N(Cc2ccccc2OC)[C@H]1c1ccc(CO)cc1`, for which the z-score was 0.0817 (inactive) in [1]; 2.32 (inactive) in [3]; 0.117 (inactive) in [4]; 0.297 (inactive) in [5]; 0.0117 (inactive) in experiment [6]; -0.439 in experiment [7]. Also, the z-score in experiment [8] was 0.802 (inactive); in experiment [9], 0.998 (inactive); in experiment [10] it was 0.686. For the same compound, the composite z-score in experiment [2] was -0.0011.
Turning to `COc1ccc([C@H]2OC[C@@H]3CCC(=O)N32)cc1`, the z-score in experiment [1] is 0.0137 (inactive); in experiment [3], 0.4 (inactive); in experiment [4], 0.698 (inactive); in [5], -0.297 (inactive); in experiment [6], 0.48 (inactive); in experiment [7], 0.0166. Also, the results for the z-score in [8], in [9] and in [10] were 0.982 (inactive), 0.342 (inactive) and -0.0609, respectively. Besides, the composite z-score in experiment [2] was 0.0868.
Regarding `COCC(=C=CC[C@@H](O)c1ccc(OCCO)cc1)C[C@@H](O)c1ccccn1`, the z-score in experiment [1] was -0.125 (inactive); in experiment [3] it was 6.36 (inactive); in experiment [4] it was 0.848 (inactive); in experiment [5] it was -0.315 (inactive); in [6], 0.429 (inactive); in experiment [7], -0.577. For the same compound, the z-score in [8] was -0.0904 (inactive); in experiment [9], 0.654 (inactive); in experiment [10], 0.177. In experiment [2], the composite z-score is -0.0061.
On to `C=CCNC(=O)[C@H]1[C@@H]2C(=O)O[C@@H](c3ccccc3)[C@@H](c3ccccc3)N2[C@@H](c2ccc(O)cc2)[C@]12C(=O)Nc1ccc(C#CCCO)cc12`, for which the z-score in experiment [1] is 0.605 (inactive); in experiment [3] it was 5.56 (inactive); in [4] it was 0.608 (inactive); in experiment [5], -0.763 (inactive); in experiment [6], 0.443 (inactive); in experiment [7] it was -0.0803. Also, the z-score in [8] was 0.67 (inactive); in [9] it was -0.436 (inactive); in [10] it was 0.603. The compound also had a composite z-score in [2] of 0.117.
With `O=C1C2C=CC(C(O)c3ccc(-c4ccccc4)s3)N(Nc3ccccc3)C2C(=O)N1c1ccccc1` (stereo not given), the z-score in experiment [1] is -0.517 (inactive); in experiment [3] it was 8.45 (active); in experiment [4], 2.11 (inactive); in experiment [5], 0.214 (inactive); in [6] it was 1.1 (inactive); in experiment [7] it was -0.505. In addition, the figures for the z-score in experiment [8], in experiment [9] and in experiment [10] were -0.986 (inactive), -3.23 (inactive) and -0.493, respectively. In [2], this compound displayed a composite z-score of 0.591.

For the origin of these results see PubChem BioAssay.
